According to PubChem BioAssay (NCI):
Compounds without any hit were thinned out: in the full panel of roughly 83,000, 20% have a hit.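 Step 1: grow cells in 96-well plates. Step 2: add test compound at a single concentration. Step 3: incubate 48 h. Step 4: record percent growth.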 Calls of active or inactive are those of the source. Rule for the calls: active = growth percent below 10; inactive = the rest.

Key:
Assay in all cases: NCI-60 one-dose screen, 48 h (100 = growth as untreated, 0 = no growth, -100 = all killed)
Conditions in all cases: 10 µM unless noted
[1] = test system: SK-MEL-2 melanoma
[2] = test system: EKVX NSCLC
[3] = test system: SN12C renal
[4] = test system: UO-31 renal
[5] = test system: TK-10 renal
[6] = test system: ACHN renal
[7] = test system: CAKI-1 renal
[8] = test system: A498 renal
[9] = test system: CCRF-CEM leukemia
[10] = test system: MOLT-4 leukemia
[11] = test system: RPMI-8226 leukemia
[12] = test system: OVCAR-8 ovarian
[13] = test system: OVCAR-5 ovarian
[14] = test system: OVCAR-4 ovarian
[15] = test system: SK-OV-3 ovarian
[16] = test system: IGROV1 ovarian
[17] = test system: OVCAR-3 ovarian
[18] = test system: HS 578T breast
[19] = test system: NCI/ADR-RES ovarian
[20] = test system: SR leukemia

Measured: growth

CCC(=O)OCc1ccc(OC)cc1
inactive: [1] 112% | [2] 107% | [3] 91% | [4] 82% | [5] 107% | [6] 103% | [7] 96.6% | [8] 144% | [9] 99.4% | [10] 95.3% | [11] 107% | [12] 102% | [13] 95% | [14] 107% | [15] 108% | [16] 102% | [17] 110% | [18] 135% | [19] 99.4%

CC(C)[C@@H]1C=C2CC[C@H]3[C@](C)(CN)CCC[C@]3(C)[C@H]2CC1
inactive: [1] 81.7% | [2] 65.6% | [3] 93% | [4] 68.3% | [5] 90.8% | [6] 80.5% | [7] 78.7% | [8] 66.6% | [9] 71% | [10] 49.4% | [11] 20.7% | [12] 82.3% | [13] 111% | [14] 77.3% | [15] 113% | [16] 92.2% | [17] 44.4% | [18] 74.6% | [19] 106%

COc1ccc(-c2nc3ccccc3n3cccc23)cc1
inactive: [1] 111% | [2] 97.2% | [3] 95.1% | [4] 45.7% | [5] 138% | [6] 105% | [7] 85.5% | [8] 99.4% | [9] 89.9% | [10] 101% | [11] 75.6% | [12] 103% | [13] 113% | [14] 99.8% | [15] 122% | [16] 47.1% | [17] 101% | [18] 111% | [19] 107%

O=C1C=CN2C(=O)CC=CC2[C@@H]1O (stereo partly specified)
inactive: [1] 113% | [2] 121% | [3] 106% | [4] 78.2% | [5] 118% | [6] 109% | [7] 109% | [8] 108% | [9] 96.3% | [10] 109% | [11] 96.4% | [12] 114% | [13] 121% | [14] 110% | [15] 104% | [16] 118% | [17] 120% | [18] 121% | [19] 106%

COc1ccc(C2c3cccn3-c3ccccc3N2C(C)=O)cc1 (stereo unspecified)
inactive: [1] 117% | [2] 85.9% | [3] 99.8% | [4] 70.6% | [5] 103% | [6] 99% | [7] 84.2% | [8] 86% | [9] 88.3% | [11] 85.5% | [12] 125% | [13] 99.3% | [14] 126% | [15] 101% | [16] 74.3% | [17] 95.3% | [19] 91.2%
active: [10] 1.08%

COc1ccc(Nc2nc(N)nc3c(=O)[nH]ccc23)cc1
inactive: [1] 111% | [2] 105% | [3] 113% | [4] 64.6% | [5] 173% | [6] 115% | [7] 93.3% | [8] 120% | [9] 83.9% | [10] 97.8% | [11] 97.3% | [13] 107% | [14] 111% | [15] 107% | [16] 87.5% | [17] 113% | [18] 118% | [19] 100%

Cc1[nH]c2ccccc2c1C1=CC(=O)C=CC1=O
inactive: [1] 93.7% | [2] 107% | [3] 90.8% | [4] 59.5% | [5] 92.2% | [6] 58.7% | [7] 96.8% | [8] 121% | [9] 28.4% | [20] 12.2% | [13] 103% | [14] 85.6% | [15] 120% | [16] 79.6% | [17] 36.7% | [18] 99.7% | [19] 77%

FC(F)(F)c1nn[nH]n1
inactive: [1] 112% | [2] 99.3% | [3] 105% | [4] 99.1% | [5] 111% | [6] 109% | [7] 97% | [8] 102% | [10] 101% | [20] 104% | [11] 89.5% | [12] 105% | [13] 108% | [14] 111% | [15] 107% | [16] 118% | [17] 104% | [18] 111%

CC(C)c1ccc(-c2cnc3nonc3n2)cc1
inactive: [1] 76.4% | [2] 71.9% | [3] 26.2% | [4] 41.3% | [5] 47.5% | [6] 51.3% | [7] 60.7% | [8] 61.8% | [12] 36.6% | [13] 37.6% | [14] 59.5% | [15] 82.4% | [16] 54.4% | [17] 15.6% | [18] 77.6% | [19] 19.9%
active: [9] 1.81% | [10] -12.1%

COC(=O)CSc1ccc(Cl)cc1
inactive: [1] 104% | [2] 101% | [3] 121% | [4] 93.3% | [5] 104% | [6] 104% | [7] 95.1% | [8] 79.9% | [10] 88.8% | [20] 78% | [12] 106% | [13] 107% | [15] 102% | [16] 93.9% | [17] 122% | [18] 108% | [19] 115%

O=C1Nc2ccc(Cl)cc2/C1=C\c1c(-c2ccc(F)cc2)nc2ccccn12
inactive: [1] 66.2% | [2] 33.8% | [5] 82.8% | [6] 31.4% | [7] 40.2% | [12] 22% | [13] 37% | [16] 20.6%
active: [3] 6.4% | [4] 6.63% | [8] -18% | [9] 5.38% | [10] -4.17% | [14] -69.7% | [15] -52.1% | [17] -70.4% | [19] -37%

CCOC(=O)Nc1ccc2nc(N3CCCCCC3)sc2c1
active: [15] 5.7% | [17] -20.5% | [19] 0.974%
inactive: [1] 36.8% | [2] 59.9% | [3] 44.2% | [4] 39.2% | [5] 51.1% | [6] 61.9% | [7] 27.2% | [8] 54.7% | [9] 16.7% | [11] 19.5% | [12] 32.7% | [13] 65.7% | [14] 57.5% | [16] 49.8% | [18] 43.7%

COc1cc(Cl)cc(-c2nn(C(=O)NCCN3CCOCC3)cc2-c2ccncc2)c1
inactive: [1] 78.3% | [2] 93.4% | [3] 75.3% | [4] 56.9% | [5] 78% | [6] 65.6% | [7] 73.3% | [8] 65.7% | [10] 74.2% | [20] 29.8% | [12] 72.9% | [13] 99.5% | [14] 102% | [15] 48.7% | [16] 61.5% | [17] 20.3% | [18] 97% | [19] 60.9%

Clc1cc2nc(-c3ccccc3)c(-c3ccccc3)nc2cc1Cl
inactive: [1] 87.9% | [2] 82.6% | [3] 90.4% | [4] 55.7% | [5] 123% | [6] 93.7% | [7] 89.4% | [8] 82% | [9] 88.2% | [12] 112% | [13] 98.6% | [14] 86.9% | [15] 89.3% | [16] 65.6% | [17] 92.1% | [18] 93.7% | [19] 98.5%

CC(C)C/C=C/C=C/C(=O)N[C@@H](CC(N)=O)C(=O)N[C@@H]1C(=O)N[C@H](c2ccc(O)cc2)C(=O)N[C@H](CCCN)C(=O)N[C@H]([C@@H](C)O)C(=O)N[C@H](c2ccc(O)cc2)C(=O)N[C@H](c2ccc(O)cc2)C(=O)N[C@H]([C@H](C)O)C(=O)N[C@H](Cc2ccccc2)C(=O)N[C@H](CCCN)C(=O)N[C@H](c2ccc(O[C@H]3O[C@@H](CO)[C@@H](O)[C@@H](O)[C@H]3O[C@@H]3O[C@H](CO)[C@H](O)[C@H](O)[C@@H]3O)cc2)C(=O)N[C@H]([C@H](C)O)C(=O)N[C@H](c2ccc(O)cc2)C(=O)NCC(=O)N[C@H](CC(C)C)C(=O)N[C@H](C)C(=O)N[C@H](c2ccc(O)c(Cl)c2)C(=O)O[C@@H]1C(N)=O
inactive: [1] 88.2% | [2] 92.7% | [3] 94.5% | [4] 118% | [5] 74.5% | [6] 111% | [7] 97.1% | [8] 199% | [10] 38.8% | [20] 33.1% | [11] 109% | [12] 63.9% | [13] 36.2% | [14] 117% | [15] 87.4% | [16] 96.6% | [17] 117% | [18] 67.3% | [19] 96.9%

O=c1c2cc(Br)cc(Br)c2nc(-c2ccc(Cl)cc2)n1/N=C/c1cccc(F)c1
active: [14] -11%
inactive: [1] 59.8% | [2] 59.2% | [3] 53.5% | [4] 19.7% | [5] 22.3% | [6] 10.8% | [7] 14.5% | [8] 101% | [9] 48.8% | [10] 64.8% | [12] 29.4% | [13] 61% | [15] 52% | [16] 33.1% | [17] 49.8% | [18] 35.2% | [19] 40.3%

COc1cc(NC(=O)CSc2nc3ccc(Cl)cc3c(=O)n2-c2ccccc2)cc(OC)c1OC
inactive: [1] 99.8% | [2] 76.4% | [3] 94.3% | [4] 51% | [5] 120% | [6] 92.1% | [7] 83.3% | [8] 46.6% | [9] 70.5% | [12] 93.2% | [13] 96.3% | [14] 85.7% | [15] 101% | [16] 91.5% | [17] 97% | [18] 81.5% | [19] 90.8%

CCOC(=O)C1=C(C)NC(=S)NC1c1ccccc1 (stereo unspecified)
inactive: [1] 113% | [2] 97.6% | [3] 103% | [4] 76.4% | [5] 104% | [6] 99.6% | [7] 87.5% | [8] 86.3% | [9] 109% | [20] 94.3% | [11] 112% | [12] 103% | [13] 101% | [14] 98.5% | [15] 114% | [16] 97.4% | [17] 110% | [19] 109%

CCCCCCCCCCCC1=NC(C)(C)CN1CC(C)O (stereo unspecified)
inactive: [1] 63.4% | [2] 68.8% | [3] 69.8% | [4] 47.6% | [5] 91.7% | [6] 80.2% | [7] 69.8% | [8] 99.8% | [9] 25.5% | [10] 25.4% | [12] 81.7% | [13] 92.5% | [14] 70.2% | [15] 82.6% | [16] 30% | [17] 73.9% | [19] 87%

CCCCCCCCCCCC1=NC(C)(C)CN1C(C)C
inactive: [1] 60.9% | [2] 57.5% | [3] 61% | [4] 38% | [5] 81.6% | [6] 61.6% | [7] 46.6% | [8] 76.7% | [9] 29.3% | [12] 58.7% | [13] 74.6% | [14] 50.7% | [15] 75.9% | [16] 32.5% | [17] 48.3% | [18] 53.2% | [19] 47.3%

O=C(O)C(CCc1ccccc1)NCc1ccccc1 (stereo unspecified)
inactive: [1] 94.9% | [2] 102% | [3] 93% | [4] 77.8% | [5] 91% | [6] 95.8% | [7] 100% | [8] 86.2% | [10] 108% | [20] 106% | [12] 106% | [13] 93.5% | [14] 78.5% | [15] 98.5% | [16] 101% | [17] 100% | [18] 99.4% | [19] 93.7%
